Experimental data from PubChem BioAssay AID1159580 (chemical genetic matrix, 2015).
Out of some 5,500 compounds screened, about 2,000 (36%) were called active. Inconclusive results (about 18%) are left out. Rule as the data show it: active = normalized growth mostly below about 0.91 (no sharp cut-off); inconclusive = no clear call, values can overlap the other calls; inactive = mostly above about 0.92. Some of the results follow.

Experiment: chemical genetic growth profiling, strain panel (AID 1159580);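 also: tested at 20 µM; growth read once vehicle control cultures reached saturation at 30 °C; 1 = growth at the plate median or of vehicle wells; lower values mean less growth of the strain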
Conditions: S. cerevisiae deletion strains, growth OD

Measured: normalized growth

COC(=O)C(C)(N)Cc1ccc(O)cc1 (centres undefined)
inactive: locus YAL013W, strain DEP1, stronger effect = lower value 0.991 | locus YAL040C, strain CLN3, stronger effect = lower value 0.987 | locus YCL061C, strain MRC1 (second series), stronger effect = lower value 1.01 | locus YDR363W, strain ESC2, stronger effect = lower value 0.966 | locus YER002W, strain NOP16, stronger effect = lower value 1.01 | locus YGR078C, strain PAC10, stronger effect = lower value 0.976 | locus YMR307W, strain GAS1, stronger effect = lower value 0.974 | locus YNL153C, strain GIM3, stronger effect = lower value 1.03 | locus YNL175C, strain NOP13, stronger effect = lower value 0.996 | locus YNL197C, strain WHI3, stronger effect = lower value 0.99 | locus YNL224C, strain SQS1, stronger effect = lower value 0.997 | locus YOR083W, strain WHI5 (second series), stronger effect = lower value 1.01 | locus YPL055C, strain LGE1, stronger effect = lower value 0.988 | locus YPL241C, strain CIN2, stronger effect = lower value 1.01
